NCOA3 inh: inhibits human SRC3 coactivator | AID 588352 | Q9Y6Q9 | 0.17% of 360,000 active | HEK293 GAL4-SRC3 luciferase reporter, luminescence | inhibition, % at 3.6 µM;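 active = inhibition above a per-campaign cutoff, the mean of all compounds plus 3 SD, cut at about 60% in these data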;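 note: 0% = DMSO-treated cells and 100% = gossypol-treated cells at 36 µM; higher means less SRC3-driven luciferase light from the GAL4 reporter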
NCOA1 inh: inhibitors of human steroid receptor coactivator 1 (SRC1); Q15788; HEK293 GAL4-SRC1 luciferase reporter, luminescence; inhibition, % at 3.6 µM; 0.12% of 360,000 active; AID 588354;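 active = inhibition above the campaign mean plus 3 SD, with each screening campaign given its own cutoff, cut at about 60% in these data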;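 note: 0% = DMSO treated cells and 100% = gossypol at 36 µM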
NR5A2 inv ag: NR5A2 inverse agonism in reporter assay. HEK293T StAR-luciferase reporter, LRH-1 transfected, 24 h. inhibition, % at 3.6 µM. 0.13% of 360,000 active. AID 602396;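 active = inhibition above the mean inhibition of all tested compounds plus 3 SD, cut at about 73% in these data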;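 note: 0% = DMSO wells and 100% = reporter-only cells lacking LRH-1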
NR2F2 inh: blocks human COUP-TFII nuclear receptor. inhibition, % at 8.6 µM. P24468. 0.7% of 370,000 active. AID 686940. HEK293T NGFI-A luciferase reporter, luminescence;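 active = inhibition above a per-plate cutoff, mean inhibition of test wells between control levels plus 3 SD, cut at about 38% in these data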;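 note: cells cotransfected with COUP-TFII expression vector driving the NGFI-A reporter; 0% = median of COUP-TF2 test wells and 100% = reporter-only cells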
Target sequence (P24468 whole entry, looked up): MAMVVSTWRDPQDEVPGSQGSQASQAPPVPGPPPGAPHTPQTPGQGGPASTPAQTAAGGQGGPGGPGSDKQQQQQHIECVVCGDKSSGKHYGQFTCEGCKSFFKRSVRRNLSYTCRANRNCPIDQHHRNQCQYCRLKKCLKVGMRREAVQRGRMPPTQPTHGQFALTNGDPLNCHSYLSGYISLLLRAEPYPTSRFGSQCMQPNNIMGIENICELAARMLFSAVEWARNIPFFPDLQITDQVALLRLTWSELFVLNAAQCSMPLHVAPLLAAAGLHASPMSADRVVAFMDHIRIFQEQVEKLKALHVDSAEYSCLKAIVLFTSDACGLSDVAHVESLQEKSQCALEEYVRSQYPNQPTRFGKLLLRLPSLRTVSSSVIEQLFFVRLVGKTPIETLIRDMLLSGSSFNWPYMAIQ
SRC2 inh: human SRC2 (NCOA2) inhibition; HEK293 GAL4-SRC2 luciferase reporter, luminescence; Q15596; 0.17% of 370,000 active; inhibition, % at 9 µM;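 active = inhibition above the mean inhibition of all tested compounds plus 3 SD, set per campaign, cut at about 52% in these data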;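 note: 0% = DMSO treated cells and 100% = cells given Gossypol at 36 µM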
Gli-Sufu block: blocks Gli-Sufu signaling in a luciferase reporter; Sufu-KO-LIGHT fibroblasts, Gli luciferase reporter luminescence; inhibition, % at 5 µM; 0.74% of 340,000 active; AID 588413;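 active = inhibition above about 55%, limit read from the data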;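 note: 0% = DMSO-treated cells and 100% = wells with medium but no cells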
VP16 Luc counter: VP16 inhibition counter-screen for COUP-TFII; shares compounds with NR2F2 inh; HEK293 Gal4-VP16 luciferase reporter, luminescence; inhibition, % at 8.5 µM; 25% of 2,500 active; in the data active = inhibition above about 13%
COUP-TFII conf: confirmation of human COUP-TFII (NR2F2) inhibitors; HEK293 NGFI-A luciferase reporter, luminescence; 45% of 2,500 active; inhibition, % at 8.5 µM; shares compounds with NR2F2 inh; AID 687008;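 active = mean inhibition over three repeats above a set limit taken from the earlier primary screen, cut at about 38% in these data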;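 note: 100% = cells given the luciferase reporter alone without the COUP-TF2 vector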
The depositor's hits bear a star; / = no result given. Sampled rows, rich in hits. Any-hit rate of the full collection: about 1.3%.

SMILES | NCOA3 inh | NCOA1 inh | NR5A2 inv ag | NR2F2 inh | SRC2 inh | Gli-Sufu block | VP16 Luc counter | COUP-TFII conf
CCCCOc1ccc(C(=O)Nc2ccncc2)cc1 | 9 | -9 | 27 | 51* | -13 | 29 | -60 | 33
CC(C)(C)c1ccc(-c2noc(CCC(=O)NCc3ccco3)n2)cc1 | 15 | 3 | 37 | 38* | 63* | 70* | 25* | 57*
CCCC1CCC2(CCCN2CCOC(=O)Nc2ccccc2OC)CC1 (stereo not drawn) | / | / | / | 2 | / | / | / | /
O=S(=O)(/C=C/C=C/S(=O)(=O)c1ccccc1)c1ccccc1 | -92 | -191 | 28 | 51* | 50 | 35 | 49* | 72*
COc1ccccc1C(=O)N1CCN(C(=O)[C@H]2O[C@@H](n3cnc(C(N)=O)n3)[C@H](O)[C@@H]2O)CC1 | / | / | / | 11 | 6 | / | / | /
COc1ccc(-n2c(C)c([N+](=O)[O-])c3ccc(O)c(CN(C)C)c32)cc1 | 61 | 69* | 28 | 41* | 54* | 8 | 29* | 33
C[C@H]1CNCCN1c1ccc(N2CCS(=O)(=O)CC2)c(C#N)c1 | / | / | / | 20 | -40 | / | / | /
CCCN(CC1CC1)C(=O)CSc1nnc(-c2ccncc2)n1-c1ccc(OC)cc1 | / | / | / | 3 | -18 | / | / | /
O=C(NCc1ccco1)O[C@H]1CC[C@@]23CCCN2C(=O)CCC[C@H]3C1 | / | / | / | 1 | / | / | / | /
Cc1cc(CNC(=O)c2cccc([N+](=O)[O-])c2C)c2ccccc2n1 | 34 | 30 | 39 | 64* | 27 | 38 | 4 | 55*
COc1ccc(C)cc1Nc1n[n+](-c2ccccc2)c(-c2c(OC)ccc3ccccc23)s1 | 29 | -8 | 3 | 43* | 13 | 33 | 2 | 28
CN(C)c1ccc(/C=C/c2cc[n+](C)cc2)cc1 | 31 | 18 | 6 | 41* | 0 | 70* | -15 | 15
COC[C@@H](O)[C@H]1OCc2cccc(OC)c2[C@@H]1/C=C/c1ccccc1 | / | / | / | 6 | -26 | / | / | /
C[C@H]1O[C@@H](O[C@H]2[C@@H](O)C[C@H](O[C@H]3[C@@H](O)C[C@H](O[C@H]4CC[C@@]5(C)[C@H](CC[C@@H]6[C@@H]5C[C@@H](O)[C@]5(C)[C@@H](C7=CC(=O)OC7)CC[C@]65O)C4)O[C@@H]3C)O[C@@H]2C)C[C@H](O)[C@@H]1O | 91* | 87* | 102* | 80* | 61* | -29 | 48* | 77*
O=C(Nc1ccc2c(c1)OCCO2)C(c1cc2ccccc2o1)N1CCN(c2ccc(F)cc2)CC1 (stereo not drawn) | 31 | 28 | 35 | 39* | 39 | / | -29 | 1
COc1ccc(-c2oc3ccc(N4CCOCC4)cc3c2C#CCO)cc1 | 47 | 32 | 56 | 71* | 11 | 8 | 5 | 53*
CCCNC(=O)c1cc(S(=O)(=O)N2CCc3ccccc32)cn1C | 14 | 23 | 6 | 44* | 10 | 14 | -5 | 26
COC(=O)c1ccc(-c2nc3cc(N)ccc3o2)cc1 | -13 | -40 | 29 | 41* | 42 | 4 | 22* | -11
CCCN1CCN(C(=O)C2CCCN(c3ncnc4c3nc3n4CCCCC3)C2)CC1 (stereo not drawn) | 4 | -15 | -3 | -18 | 0 | 21 | / | /
O=C(Nc1ccc(S(=O)(=O)N2CCCCC2)cc1)c1ccc(CN2CCc3ccccc3C2)cc1 | -3 | 16 | 60 | 70* | 16 | -6 | 18* | 80*
CC(=O)Nc1ccc(-c2csc(Nc3cc(C)ccn3)n2)cc1 | -21 | -18 | -40 | 53* | -22 | -49 | -79 | -28
COc1ccc(OC)c(NC(=O)CCC(=O)Oc2ccc(C)cc2)c1 | 6 | 0 | 11 | 39* | -15 | -2 | -6 | 0
COC1CC(C)C(OC)c2cc(O)cc(c2O)NC(=O)C(C)=CC=CC(C)C(OC(N)=O)C(C)=CC(C)C1OC (stereo not drawn) | 55 | 34 | 23 | -23 | 11 | 8 | / | /
O=S(=O)(C/C(=C/CO)S(=O)(=O)c1ccccc1)c1ccccc1 | -39 | -99 | -59 | 76* | 72* | 27 | 38* | 58*
c1ccc(-c2cccc(CNc3nc(-c4ccccn4)nnc3-c3ccccc3)c2)cc1 | / | / | / | 51* | / | / | -2 | 8
SMILES | NCOA3 inh | NCOA1 inh | NR5A2 inv ag | NR2F2 inh | SRC2 inh | Gli-Sufu block | VP16 Luc counter | COUP-TFII conf
Cc1ccc(-c2nc(NCCN(C)C)c3ccccc3n2)cc1 | -62 | -37 | -23 | -13 | -57 | 22 | / | /
CN(Cc1cccc2ccccc12)C(=O)c1cc(COc2c(F)cccc2F)on1 | 14 | -3 | -11 | 7 | 1 | 5 | / | /
CCn1c(Oc2ccccc2)nc2c1c(=O)n(C)c(=O)n2C | 23 | -10 | -3 | 13 | 40 | 20 | / | /
Cc1ccc(C(=O)C[n+]2cc(-c3ccc(C)cc3)n3c2CCCCC3)cc1 | 54 | 22 | 74* | 46* | 17 | 88* | 9 | 37
COc1ccc(-c2coc3c(C(=O)Nc4cccnc4)cccc23)c(C)c1 | -13 | -4 | -2 | 55* | -3 | / | -16 | 18
COc1cccc(-c2nnc3n2N=C(C(C)(C)C)CS3)c1 | 66* | 67* | 46 | 45* | 73* | -10 | 27* | 41*
COc1ccc(CN2C[C@H](COCc3ccccc3)Oc3cccc(Oc4ccc(C(C)C)cc4)c3S2(=O)=O)cc1 | / | / | / | -8 | 3 | / | / | /
O=C(CCc1ccccc1)c1ccc2c(c1)OCCCO2 | -93 | -207 | -136 | -32 | -56 | -74 | / | /
N=c1n(Cc2ccc(Cl)cc2)c2ccccc2n1CC(O)COc1ccccc1 (stereo not drawn) | -7 | -42 | 7 | 5 | -6 | 53 | / | /
O=C(CSc1nnc(-c2ccc(Cl)cc2)n1Cc1ccco1)Nc1cccc2ccccc12 | / | / | / | -4 | -17 | / | / | /
O=C(c1ccccc1)c1sc(N2CCCCCC2)nc1-c1ccccc1 | 16 | -3 | -4 | -11 | 19 | 18 | / | /
Cc1cc(C(=O)COC(=O)c2ccccc2Br)c(C)n1CC1CCCO1 (stereo not drawn) | 84* | 82* | 82* | 90* | 82* | 76* | 85* | 101*
Cc1cnc(NC(=O)c2ccc3c(c2)OCCO3)s1 | 22 | 8 | 8 | 46* | 67* | 10 | -5 | 20
COc1ccc(CN2CCN(C(=O)c3ccc(S(=O)(=O)N4CCCCCC4)cc3)CC2)cc1 | 21 | 25 | 27 | 63* | -34 | 28 | 3 | 48*
CCOc1ccc(NC(=O)NCCCn2c(C)nc3cc(C)c(C)cc32)cc1 | 16 | -21 | 18 | 11 | -9 | 14 | / | /
CCNC(=O)N1C[C@H]2CON(C)[C@H]2C[C@H]1c1ccc(N2CCCCC2)cc1 | / | / | / | -2 | -1 | / | / | /

Screens: PubChem, several laboratories
